ALDH1A1 block: blocks purified human ALDH1A1 activity | P00352 | Purified ALDH1A1, NADH fluorescence, propionaldehyde substrate | Potency, µM (titrated, usually from 75.3 µM), for inactives: top-dose activity, negative = inhibition, usual class: inhibitors | 220,000 tested, 7.3% active; active = well fitted inhibition curve with a large enough effect, not every such curve was filed as active; inconclusive = small, poorly fitted or top-dose-only effect, or another doubt; inactive = no such curve, though single readings can be large or run the other way;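 also: potency is read from the fitted curve at half-maximal effect; plate controls were no enzyme wells and a reference inhibitor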
Target sequence (P00352 whole entry, looked up): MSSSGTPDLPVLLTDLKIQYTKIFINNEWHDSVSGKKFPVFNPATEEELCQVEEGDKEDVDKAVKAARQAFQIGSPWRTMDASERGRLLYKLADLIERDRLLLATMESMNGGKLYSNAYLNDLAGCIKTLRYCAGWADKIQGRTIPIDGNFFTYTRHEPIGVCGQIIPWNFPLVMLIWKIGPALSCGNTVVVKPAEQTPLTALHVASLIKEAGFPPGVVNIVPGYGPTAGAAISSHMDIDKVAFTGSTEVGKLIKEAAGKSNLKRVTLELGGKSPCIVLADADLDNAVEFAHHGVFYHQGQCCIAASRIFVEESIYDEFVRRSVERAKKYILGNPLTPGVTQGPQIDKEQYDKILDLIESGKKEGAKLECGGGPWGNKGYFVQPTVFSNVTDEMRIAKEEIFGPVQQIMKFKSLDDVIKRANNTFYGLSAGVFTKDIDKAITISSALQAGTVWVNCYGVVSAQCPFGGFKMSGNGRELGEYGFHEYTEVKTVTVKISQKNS
HPGD inh: inhibitors of human 15-hydroxyprostaglandin dehydrogenase (HPGD); P15428; purified HPGD, NADH fluorescence kinetic, PGE2 substrate; Potency, µM, without a hit: top-dose activity change, negative = inhibition, most hits filed as inhibitors; 150,000 tested, 4.3% active; active = well fitted inhibition curve with a large enough effect, not every such curve was filed as active; inconclusive = small, poorly fitted or top-dose-only effect, or another doubt; inactive = no such curve, though single readings can be large or run the other way; also: potency is read from the fitted curve at half-maximal effect; % is scaled to controls: 0 for no effect and ±100 for the full control effect
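NADH formation kinetics: reaction with 30 uM PGE2 and 1 mM NAD+ (final), 20 nM enzyme, Tris-HCl pH 8 with Tween 20, after 15 min compound preincubation at room temperature. Fluorescence change, last versus first of five reads.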
HTT aggregate: reduces HttQ103-GFP aggregates in PC12 cells | PC12 HttQ103-GFP aggregates, Acumen cytometry, 40 h | Potency, µM (top dose mostly 46.1 µM), for the others: top-dose activity change, negative = inhibition, most hits filed as inhibitors | 220,000 tested, 1.1% active; also: potency is read from the fitted curve at half-maximal effect; % is scaled to controls: 0 for no effect and ±100 for the full control effect; nearly all actives have a fitted effect of over 60% in size
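PC12 cells stably carrying ecdysone-inducible HTT exon 1 Q103–GFP were induced with tebufenozide (100 nM final) and treated with library compounds in titration. GFP aggregates in lysates were counted by laser scanning cytometry.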
HTT cytoprotect: cytoprotection in Huntington HTT-Q103 PC12 cell model | PC12 HTT-Q103 induced, cytoprotection, ATP luminescence, 40 h | Potency, µM (series often up to 56.4 µM), inactives show cytoprotection (ATP increase), hits mostly activators | 230,000 tested, 0.14% active | AID 1471; also: potency is read from the fitted curve at half-maximal effect; % of control where 0% means no effect; nearly all actives have a fitted effect of over 45% in size
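Compounds were screened for protection of PC12 cells against cell death after tebufenozide induction (100 nM final) of mutant Huntingtin exon 1 (Q103) fused to GFP.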
IMPase Li cell: IMPase inhibition in cells with lithium potentiation. CHO-M1 cells, IP1 TR-FRET (IP-One), carbachol + lithium. Potency, µM (titrated, usually from 59.4 µM), for inactives: top-dose activity, negative = IMPase inhibition, usual class: inhibitors. 210,000 tested, 0.35% active. AID 1457;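 also: IP1 builds up when IMPase is blocked and the TR-FRET signal falls; potency is read from the fitted curve at half-maximal effect; plate controls were basal vehicle for no effect and high inhibitor control for full effect; nearly all actives have a fitted effect of over 50% in size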
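CHO-M1, 2000 cells/well, 16–30 h culture; cpd + low Li+, 30 min 37C; lysis with d2-IP1/Eu-anti-IP1 Ab, 10 min RT; TR-FRET 665/620 ratio and 620 channel; AC50 via Hill.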
IMPase cell inh: cell-permeable inhibitors of inositol monophosphatase (IMPase). P97697. CHO-M1 cells, IP1 accumulation, HTRF TR-FRET ratio. inhibition (IP1 accumulation), % at 46.1 µM. 120,000 tested, under 10 active; active = well fitted curve in the direction sought with a large enough effect in the signal ratio, not every such curve was filed as active; inconclusive = small, poorly fitted or top-dose-only effect, or a change in a side signal; inactive = no such curve, though single readings can be large or run the other way; the % refers to the signal ratio;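 also: cells stimulated with carbachol in lithium chloride buffer; plate controls were DMSO basal wells for no effect and reference inhibitor wells for full effect; higher means more IMPase inhibition seen as more IP1 and lower FRET ratio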
Target sequence (P97697 whole entry, looked up): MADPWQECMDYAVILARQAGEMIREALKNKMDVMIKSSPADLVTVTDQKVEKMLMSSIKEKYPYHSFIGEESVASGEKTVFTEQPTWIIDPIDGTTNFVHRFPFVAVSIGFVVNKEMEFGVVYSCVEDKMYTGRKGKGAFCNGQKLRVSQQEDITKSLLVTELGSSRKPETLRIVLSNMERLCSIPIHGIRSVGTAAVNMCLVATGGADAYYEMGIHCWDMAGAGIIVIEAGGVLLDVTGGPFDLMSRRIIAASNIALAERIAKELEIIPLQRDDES
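CHO-M1 cells (CHO stably expressing M1 receptor), compound up to 46 uM final, stimulated with carbachol (50 uM as added) in buffer with 50mM LiCl, pH 7.4, 30 min at 37C. Cytosolic IP1 read by TR-FRET; AC50 from Hill fits.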
* hit, by the source's call; ? = inconclusive; . = no result given; [ ] = remark or other dose. A selection: hits, their analogues and other compounds. The true share with any hit is near 9.4%. Unless noted, calls follow the shape of the dose curve; as a rule, active = well fitted curve in the direction sought with a large enough effect; inconclusive = small, poorly fitted or top-dose-only effect, or another doubt; inactive = no such curve, though single readings can be large; an effect the other way counts as inactive or inconclusive.

SMILES	ALDH1A1 block	HPGD inh	HTT aggregate	HTT cytoprotect	IMPase Li cell	IMPase cell inh
CCCc1cc(C(=O)Nc2ccccc2SC)no1	?	22µM*	-13%	3%	55%[38.3 µM]	12
O=C(c1cccc(F)c1)N1CCC2(CC1)CCN(c1ccc(-c3ccccc3)cc1)CC2	-7%	4%	.	2%	4%	.
Cc1ccc(S(=O)(=O)NC(=O)Nc2ncn[nH]2)cc1	13%[13.5 µM]	-9%	.	-8%[10 µM]	6%	.
COc1ccc(-n2nnnc2SCC(=O)NCCc2ccccc2)cc1OC	-15%	.	1%	.	6%	.
CCNC(=O)c1c(C)nc2ccccn12	3%	-16%	-18%	-3%	-16%[38.3 µM]	-2
O=C1C(Nc2ccccc2)=CC(c2ccc(Br)cc2)N1c1ccccc1 (stereo not drawn)	.	.	.	.	.	5
CCCCN(CC)Cc1ccc(CNC(=S)Nc2cccc(F)c2)o1	14µM*	.	-9%	-9%	-3%	.
O=C(Cn1ncc(Cl)c(Cl)c1=O)c1ccc(Cl)cc1	8.9µM*	-8%	?	-14%[10 µM]	-2%	.
CC(C)NC(=S)N/N=C1\CCCCC1C1CCCCC1 (stereo not drawn)	6.3µM*	?	11%	11%	15%[38.3 µM]	1
COc1cccc(OC)c1C(=O)NNC(=O)c1cccc(COc2ccc3c(c2)CCC3)c1	20µM*	-6%	-9%	-46%	-4%[38.3 µM]	-4
CN(CC(=O)Nc1ccc(N2CCOCC2)cc1)CC(=O)Nc1ccc(N2CCOCC2)cc1	.	.	-24%[9.22 µM]	12%[10 µM]	.	.
NC(=O)c1c(NC(=O)CCCn2cnc([N+](=O)[O-])n2)sc2c1CCCC2	1.6µM*	.	19%	.	5%	.
O=C(NC1CCS(=O)(=O)C1)/C(=C/c1ccco1)NC(=O)c1ccccc1 (stereo not drawn)	-2%	.	0.18µM*	0.14µM*	4%	.
COc1ccc(OC)c(NC(=S)NN2CCOCC2)c1	10%	-4%	11µM*	-7%[10 µM]	-3%	-4
Cc1ccc(NC(=O)Cn2cnc3cc([N+](=O)[O-])ccc3c2=O)cc1	4%	.	3%[9.22 µM]	-1%[10 µM]	.	.
O=S(=O)(c1ccccc1)N1CCC[C@@]2(CCN(c3ccccc3)C2)C1	?	-12%	.	28%	10%	.
CN(C)CC(C)(C)CNC(=O)c1ccc(-n2c(=O)c(=O)[nH]c3ccccc32)cc1	-1%	-10%	.	.	.	.
Nc1nnc(-c2ccc(Cl)c([N+](=O)[O-])c2)s1	28µM*	.	-5%	.	-3%	.
O=C(Cc1ccc2c(c1)CCCC2)Nc1ccc2ccccc2c1	22µM*	?	-19%	.	12%	.
CC(=O)C(C(C)=O)C1(O)C(=O)c2ccccc2C1=O	1.6µM*	7%	27%	8%[10 µM]	5%	.
Cc1ccc(C(=O)COC(=O)c2cccc(NC(=O)c3ccc(Cl)cc3Cl)c2)cc1	.	.	.	.	.	3
O=C(NCCN1CCOCC1)c1cc2sccc2n1Cc1ccc(Cl)cc1	?	16µM*	32%	-3%[10 µM]	38%[38.3 µM]	5[1.84 µM]
Cc1ccc(S(=O)(=O)NC(CC(=O)N2CCc3ccccc32)c2ccco2)cc1 (stereo not drawn)	14µM*	-3%	-12%	-6%	-14%[38.3 µM]	14
COc1ccc(C2C(C(=O)/C=C/c3ccco3)=C(O)C(=O)N2CCN2CCOCC2)cc1 (stereo not drawn)	20µM*	.	13%	-44%	7%	.
COc1ccc(Oc2ncc3ncc(=O)n(Cc4cccc(OC)c4)c3n2)cc1	-5%	18µM*	.	-139%	-4%	.
SMILES	ALDH1A1 block	HPGD inh	HTT aggregate	HTT cytoprotect	IMPase Li cell	IMPase cell inh
O=C(NCCCNCc1ccccc1)c1ccncc1	2µM*	2%	-3%	-17%	5%[38.3 µM]	4
Cc1ccccc1-n1nnnc1SCc1csc(-c2ccccc2)n1	7.9µM*	-15%	?	-17%	13%[38.3 µM]	17
CCn1c(CC(=O)Nc2cccc(Cl)c2Cl)nnc1SCCOc1ccc(OC)cc1	14µM*	-5%	-6%	6%	1%[38.3 µM]	1
COc1ccc(CCNC(=O)c2cc(-c3cccs3)on2)cc1OC	3%	-7%	31%	3.5µM*	-5%[38.3 µM]	0
Cc1nn2c3ccccc3n(Cc3ccccc3)c2nc1=O	19%	?	20%	-4%[10 µM]	3%	5
S=c1[nH]nc(-c2cccc(Cl)c2)n1Cc1ccccc1	?	18µM*	?	16%[10 µM]	-5%	.
COc1ccc(C(=O)[C@H]2[C@H]3[C@@H](C(=O)[C@@H]4OC[C@H]3O4)[C@H]3C=Cc4ccccc4N32)c(OC)c1	.	.	.	-3%	.	.
COc1ccc(C(=O)Nc2ccc(S(=O)(=O)Nc3nccc(C)n3)cc2)cc1OC	-8%	-26%	?	5%	2%[38.3 µM]	-7
O=C(N1CCCCC1)N1CCN(c2ccc(Cl)cc2)CC1	7.9µM*	?	?	-4%[10 µM]	14%[38.3 µM]	3
CSC1=NCCN1C(=O)c1ccc(C)cc1	-3%	.	12%	-13%[10 µM]	-1%	.
COC(=O)N1c2ccccc2C23[C@@H]4CN5CCC[C@]6(CCC12C(O)(C6)C4=O)[C@H]53	4%	-2%	.	?	14%	.
Cc1ccc(SCC(=O)Nc2ccc(-c3nnc(-c4ccco4)o3)cc2)cc1	-5%	-14%	4%	-54%	-2%[38.3 µM]	2
COc1ccc(/C=N/NC(=O)c2ccc(C)cc2)cc1CN1CCN(c2ccc(F)cc2)CC1	2%	-27%	13%	-28%	11%[38.3 µM]	10
Cc1nc(NC(=O)c2ccccc2)sc1-c1csc(Nc2ccc(Cl)cc2)n1	?	-23%	1%	-48%	-3%[38.3 µM]	2
COc1cc(/C=C2\CCCc3c2nc2ccccc2c3C(=O)O)cc(OC)c1O	14µM*	.	-8%[9.22 µM]	1%[10 µM]	.	.
CCc1ccc(OC2=NS(=O)(=O)c3ccccc32)cc1	-4%	.	4%	-18%	-2%	.
COc1ccc(S(=O)(=O)N(CC(=O)Nc2ccc(S(=O)(=O)N3CCOCC3)cc2)c2ccccc2)cc1	?	3.5µM*	-20%	3%[10 µM]	4%	-4
O=C(Nc1ccc(S(=O)(=O)N2CCC(C(=O)NC3CCCCC3)CC2)cc1)c1ccco1	?	?	-4%	1%	22%[38.3 µM]	-1
Cc1ccc(-n2nnnc2SCc2nc3sc(C)c(C)c3c(=O)[nH]2)cc1	0%	-5%	3%	32%[10 µM]	3%	.
COC(=O)N[C@H](c1ccccc1)[C@@]1(C)C[C@@H]1[C@@H](C)C(=O)Nc1ccc2ccccc2c1	7.9µM*	-23%	.	-31%	25%	.
Cc1cc(C)c(S(=O)(=O)Nc2ccc3oc(C)c(C(=O)OC(C)C)c3c2)cc1C	.	.	.	.	.	-9
